Screening results from PubChem BioAssay.
Sampled rows, rich in hits. Any-hit rate of the full collection: about 9.7%.
M1 ag = agonists of M1 muscarinic receptor; CHO-M1 cells, Fluo-4 calcium fluorescence, agonist mode; hits give high values; B-score at 10 µM; actives 3% (n = 64,000); AID 626;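 active = fluorescence rise, raw or as B-score row- and column-corrected plate score, outside the 99.7% band of its plate's samples, either direction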
M1 antagonist = antagonists of rat M1 muscarinic receptor | P08482 | actives 3.4% (n = 64,000) | B-score at 10 µM | AID 628 | CHO-M1 cells, Fluo-4 calcium, ACh EC80 antagonist mode; hits give low values;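 active = calcium fluorescence response, raw or row-and-column corrected B-score, differing from the plate sample mean either way at a set confidence level, mostly lower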
WNV protease inh = inhibitors of West Nile virus NS2B-NS3 protease; P06935; AID 577; z-score (concentration not given with the values); actives 0.18% (n = 65,000); WNV NS2B-NS3 protease, fluorogenic substrate Ex360/Em465; hits give low values; in the data active = z-score below about -3
Target sequence (P06935 1371-1501 limits assumed): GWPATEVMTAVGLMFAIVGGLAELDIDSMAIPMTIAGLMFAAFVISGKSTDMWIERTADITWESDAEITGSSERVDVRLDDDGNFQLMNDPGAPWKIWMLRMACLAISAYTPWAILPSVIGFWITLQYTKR
Target sequence (P06935 1502-1679 limits assumed): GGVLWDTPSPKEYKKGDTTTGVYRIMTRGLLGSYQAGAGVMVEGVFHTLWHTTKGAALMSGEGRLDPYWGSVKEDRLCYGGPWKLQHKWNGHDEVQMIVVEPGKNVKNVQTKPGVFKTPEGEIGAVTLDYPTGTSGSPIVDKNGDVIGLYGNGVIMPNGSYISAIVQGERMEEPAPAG
Autofluor 339 = intrinsic fluorescence of library compounds, ex339/em460 – biochemical, MLSMR library, data from DPM-DC assay, artefact control, profiling panel | compound autofluorescence, ex339/em460 nm, NADH buffer; hits give high values; 1 = no-compound wells, NADH background | fluorescence fold increase at 10 µM | actives 5.5% (n = 65,000) | AID 709;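 active = at 10 µM, mean starting fluorescence two-fold or more over control wells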;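 also: signal is the first read of a kinetic run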
BAP1 block = inhibitors of human BAP1 deubiquitinase | actives 0.48% (n = 72,000) | calls only at 20 µM | recombinant BAP1, Ub-AMC hydrolysis fluorescence kinetic; hits give low values | AID 436 | Q92560;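 active = activity remaining at or below 50% of control, provided the compound also passes the data quality filters; inactive = the rest, including low values that fail the filters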
A340 absorber = compounds absorbing at 340 nm; compound absorbance at 340 nm, fold over control; fold change at 10 µM; 65,000 tested, under 10 active; AID 708;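 active = at 10 µM dose, initial 340 nm absorbance at least 2 fold that of control wells; inactive = change under 2 fold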;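 also: initial absorbance extrapolated from kinetic A340 decline of NADH oxidation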
M1 agonist conf = rat M1 muscarinic agonism, confirmation | shares compounds with M1 ag | CHO-M1 cells, Fluo-4 calcium fluorescence, agonist mode; actives lie on both sides | fluorescence change (max-min) at 10 µM | actives 19% (n = 1,700) | AID 1488;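 active = fluorescence change differs from the solvent-only DMSO control mean at a set confidence level in both duplicate runs; inconclusive = differs from solvent-only control mean in just one of two runs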;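 also: an EC20 dose of acetylcholine follows compound addition during the same imaging run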
M4 ag counter = counter-screen for M1 agonists: activity at rat M4 receptor. CHO M4/Gqi5 cells, Fluo-4 calcium fluorescence, agonist mode; actives lie on both sides. shares compounds with M1 ag. fluorescence change (max-min) at 10 µM. actives 9% (n = 1,700). AID 1741;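 active = fluorescence change differing from the plate's solvent-only control wells at 99.7% confidence in both duplicates, whether higher or lower; inconclusive = differs from solvent controls in only one of two duplicates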
Large screens that a line does not name were inactive (follow-up assays come after a bar, where shown).

c1cncc(-c2cc(-c3ccncc3)nc3ccc4ccccc4c23)c1	none (no result: M1 ag, M1 antagonist, WNV protease inh, Autofluor 339, A340 absorber)
Fc1ccccc1-n1nnnc1SCc1ccccc1Cl	none (no result: M1 ag, M1 antagonist, WNV protease inh, Autofluor 339, A340 absorber)
CCN1C(=O)/C(=C/N2CCc3ccccc32)SC1=S	M1 ag 87 | M1 agonist conf 528 | M4 ag counter 491
O=CN1Cc2[nH]c3ccccc3c2N(c2ccc(Cl)cc2)C1=O	M1 ag 4.8 | M1 agonist conf inactive | M4 ag counter inactive
COCCCNC(=O)CCCn1c(=O)[nH]c2ccccc2c1=O	M1 ag 2 | M1 agonist conf inactive | M4 ag counter inactive
FC(F)(F)c1cc(-c2ccc3c(c2)OCO3)nc(NCc2ccco2)n1	none (no result: BAP1 block)
CCOC(=O)N1CCC2(CC1)CC(=O)c1cc(O)ccc1O2	none
Cc1cccc2cc(C(c3nnnn3Cc3ccccc3)N3CCN(c4ccccc4)CC3)c(=O)[nH]c12 (stereo not given)	M1 ag 6.4 | M1 agonist conf inconclusive | M4 ag counter inconclusive
O=C1C2ON(c3ccccc3)C(c3ccccn3)C2C(=O)N1c1ccc(Br)cc1 (stereo not given)	none
CN1CCC2(CC1)C1CN(C)CC=C1C(C#N)=C(N)C2(C#N)C#N (stereo not given)	M1 ag 34 | M1 agonist conf 215 | M4 ag counter 160
CCOC(=O)Cc1cnc(NC(=O)c2ccccc2)s1	M1 ag 3.2 | M1 agonist conf inactive | M4 ag counter inconclusive
OCCN(CCO)c1ncnc2c1sc1nc(N3CCOCC3)c3c(c12)CCCC3	none
CCc1ccc(-c2nc(CSCC(=O)N3CCN(c4ncccn4)CC3)c(C)o2)cc1	M1 ag 8.2 | M1 agonist conf inactive | M4 ag counter inconclusive
Cc1cc2n(n1)C(c1ccccc1Cl)Nc1ccccc1-2 (stereo not given)	M1 ag 2.5 | M1 agonist conf inactive | M4 ag counter inactive
COc1ccc(-c2cn3cc(C)ccc3n2)cc1OC	M1 ag 2.2, Autofluor 339 2.5 (not shown: BAP1 block) | M1 agonist conf inconclusive | M4 ag counter inconclusive
CN(Cc1cccs1)c1ncnc2sccc12	M1 ag 2.6 | M1 agonist conf inactive | M4 ag counter -87
COC(=O)c1ccc(-c2csc(NC(=O)c3cc(=O)c4ccccc4o3)n2)cc1	none (no result: M1 ag, M1 antagonist, WNV protease inh, Autofluor 339, A340 absorber)
CCOc1ccc(-c2nc3cc(NC(=O)COc4cccc(C)c4)ccc3o2)cc1	none (no result: M1 ag, M1 antagonist, WNV protease inh, Autofluor 339, A340 absorber)
Cc1nc2nc(-c3ccco3)[nH]n2c(=O)c1Cc1ccccc1	M1 ag 3.6 | M1 agonist conf inactive | M4 ag counter inactive
CCCCSc1nc2c(c(=O)[nH]1)C1(CCCCC1)Cc1ccccc1-2	none (no result: M1 ag, M1 antagonist, WNV protease inh, Autofluor 339, A340 absorber)
CCCCCCC(=O)N1CCN(c2cc3c(cc2F)c(=O)c(C(=O)O)cn3CC)CC1	none
COc1cc(-c2nc3cnccn3c2Nc2ccccc2)ccc1O	M1 ag 5.5, Autofluor 339 2.1 | M1 agonist conf inactive | M4 ag counter inactive
Nc1nc(-c2ccco2)c(-c2ccco2)s1	none
CCCOC(=O)CC1C(=O)NCCN1Cc1ccccc1C (stereo not given)	none
O=C(Nc1ccccc1N1CCN(C(=O)c2ccc(Cl)cc2)CC1)c1ccc2c(c1)OCO2	M1 ag -2.2 (not shown: BAP1 block) | M1 agonist conf inactive | M4 ag counter inactive
CCOC(=O)C1CCCN(C/C(O)=C(\C#N)c2nc(-c3ccc(Cl)cc3)cs2)C1 (stereo not given)	M1 ag 21 | M1 agonist conf inconclusive | M4 ag counter inactive
COC(=O)c1ccc(Cn2nnc3c(sc4nc(N5CCOCC5)c5c(c43)CCCC5)c2=O)o1	none
CCOC(=O)C1CCN(C(=O)C2c3ccccc3C(=O)N(C)C2c2ccc(OC)cc2)CC1 (stereo not given)	M1 ag 10 (no result: WNV protease inh, BAP1 block) | M1 agonist conf inconclusive | M4 ag counter inactive
O=C(NCCCN1CCCC1=O)Nc1ccc(Cl)cc1	none
O=C(CN1CCN(Cc2ccc3c(c2)OCO3)CC1)c1ccc(F)cc1	none (no result: M1 ag, M1 antagonist, WNV protease inh, Autofluor 339, A340 absorber)
O=C(Nc1ccc(Cc2ccncc2)cc1)c1ccc(S(=O)(=O)N2CCOCC2)cc1	M1 ag 13, M1 antagonist -2.5 | M1 agonist conf inactive | M4 ag counter inconclusive
CC(NC(=O)c1ccccc1)C1CC2CCC1C2 (stereo not given)	none (no result: M1 ag, M1 antagonist, WNV protease inh, Autofluor 339, A340 absorber)
O=C(NCCCN1CCCC1=O)NC12CC3CC(CC(C3)C1)C2	M1 ag 5.7 | M1 agonist conf inactive | M4 ag counter inactive
COc1ccc(Cn2nnnc2C(c2cc3ccc(OC)cc3[nH]c2=O)N2CCCCCC2)cc1 (stereo not given)	none (not shown: BAP1 block)
CC(=O)c1ccc(NC(=O)CSc2nnc(-c3ccoc3C)n2Cc2ccccc2)cc1	M1 ag 27 | M1 agonist conf inconclusive | M4 ag counter -75
Cc1cccc(-n2c(C)nc3c(cnn3-c3ccc(F)cc3)c2=O)c1	M1 ag 9.4 | M1 agonist conf inactive | M4 ag counter inconclusive
O=c1[nH]c(=O)n(Cc2ccccc2)c2c1CCC2	none
COc1ccc(N2C(=O)CC(N3CCN(c4ccc(S(=O)(=O)N5CCCC5)cc4)CC3)C2=O)cc1 (stereo not given)	none
CN1CCN(c2ncnc3c2sc2nc(N4CCOCC4)c4c(c23)CCC4)CC1	none (no result: WNV protease inh, Autofluor 339, BAP1 block, A340 absorber)
CCC(=O)N1CCN(c2ccccc2NC(=O)c2cccc(C)c2)CC1	M1 ag 9.8 | M1 agonist conf inactive | M4 ag counter inconclusive
CCc1ccc(-c2cn3nc(C)c(C)nc3n2)cc1	M1 ag 7.3, Autofluor 339 2.3 | M1 agonist conf 89 | M4 ag counter inactive
CCCC(c1nnnn1Cc1ccccc1)N1CCN(c2ccccc2OC)CC1 (stereo not given)	M1 ag 7.1 | M1 agonist conf inactive | M4 ag counter inactive
O=C(Nc1ccc(Nc2ccccc2)cc1)c1ccco1	none (no result: M1 ag, M1 antagonist)
CC(N=c1ccccn1C(=O)Nc1ccc(Cl)cc1)c1ccco1 (stereo not given)	M1 ag 4 | M1 agonist conf -30 | M4 ag counter inconclusive
c1csc(CCNc2ncnc3sc4c(c23)CCC4)c1	M1 ag 3.9, M1 antagonist -1.3 | M1 agonist conf inactive | M4 ag counter inactive
COc1ccccc1NC(=O)CN(Cc1ccco1)C(=O)c1ccc(-n2nc(C)cc2C)cc1	M1 ag 5.9 | M1 agonist conf inactive | M4 ag counter inconclusive
